From PubChem BioAssay
Shown are actives, neighbours in structure and some others; about 11% of the full set was active somewhere.
G9a block – inhibitors of human histone lysine methyltransferase G9a. Q96KQ7. G9a H3K9 monomethylation, AlphaScreen, 2 h. Potency, µM (doses to about 102 µM), for the others: at the highest dose activity, negative = inhibition, usual class: inhibitors. actives 8.8% (n = 350,000); also: potency is read from the fitted curve at half-maximal effect; % is scaled to controls: 0 for no effect and ±100 for the full control effect; nearly all actives have a fitted effect of over 75% in size
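AlphaScreen read-out: biotin-H3K9 peptide (500 nM) methylation by 20 nM enzyme with 20 uM SAM, 2 h at room temperature after 15 min compound preincubation; anti-monomethyl H3K9 antibody plus donor/acceptor beads, 10 min dark.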
PI5P4Ka inh – inhibitors of human PI5P4K alpha | AID 652105 | P48426 | PI5P4Kalpha enzyme, ADP-Glo luminescence, 60 min; stronger effect = lower value | actives 1.2% (n = 330,000) | max response, %; active = max response of -50% or lower; inconclusive = between -30% and -50%; inactive = -30% or higher; also: value at the top dose of about 77 µM; % is scaled to controls: 0 for no effect and ±100 for the full control effect
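Reactions run in 0.038 M HEPES pH 7.4, 0.28 mM EGTA, 0.1% CHAPS and 5% DMSO, with PI5P4Kalpha, substrate, compound and 5 microM ATP final, one hour at room temperature. Readout is ADP-Glo luminescence.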
JMJD2A Tudor – inhibitors of human JMJD2A Tudor domain; AlphaScreen JMJD2A-Tudor / H3K4me3 peptide binding; Potency, µM (doses to about 114 µM), without a hit: at the highest dose activity change, negative = inhibition, hits mostly inhibitors; actives 4.4% (n = 390,000); AID 504339; also: potency is read from the fitted curve at half-maximal effect; % is scaled to controls: 0 for no effect and ±100 for the full control effect; nearly all actives have a fitted effect of over 50% in size
Target sequence (O75164 whole entry, looked up, the tested form may be a part): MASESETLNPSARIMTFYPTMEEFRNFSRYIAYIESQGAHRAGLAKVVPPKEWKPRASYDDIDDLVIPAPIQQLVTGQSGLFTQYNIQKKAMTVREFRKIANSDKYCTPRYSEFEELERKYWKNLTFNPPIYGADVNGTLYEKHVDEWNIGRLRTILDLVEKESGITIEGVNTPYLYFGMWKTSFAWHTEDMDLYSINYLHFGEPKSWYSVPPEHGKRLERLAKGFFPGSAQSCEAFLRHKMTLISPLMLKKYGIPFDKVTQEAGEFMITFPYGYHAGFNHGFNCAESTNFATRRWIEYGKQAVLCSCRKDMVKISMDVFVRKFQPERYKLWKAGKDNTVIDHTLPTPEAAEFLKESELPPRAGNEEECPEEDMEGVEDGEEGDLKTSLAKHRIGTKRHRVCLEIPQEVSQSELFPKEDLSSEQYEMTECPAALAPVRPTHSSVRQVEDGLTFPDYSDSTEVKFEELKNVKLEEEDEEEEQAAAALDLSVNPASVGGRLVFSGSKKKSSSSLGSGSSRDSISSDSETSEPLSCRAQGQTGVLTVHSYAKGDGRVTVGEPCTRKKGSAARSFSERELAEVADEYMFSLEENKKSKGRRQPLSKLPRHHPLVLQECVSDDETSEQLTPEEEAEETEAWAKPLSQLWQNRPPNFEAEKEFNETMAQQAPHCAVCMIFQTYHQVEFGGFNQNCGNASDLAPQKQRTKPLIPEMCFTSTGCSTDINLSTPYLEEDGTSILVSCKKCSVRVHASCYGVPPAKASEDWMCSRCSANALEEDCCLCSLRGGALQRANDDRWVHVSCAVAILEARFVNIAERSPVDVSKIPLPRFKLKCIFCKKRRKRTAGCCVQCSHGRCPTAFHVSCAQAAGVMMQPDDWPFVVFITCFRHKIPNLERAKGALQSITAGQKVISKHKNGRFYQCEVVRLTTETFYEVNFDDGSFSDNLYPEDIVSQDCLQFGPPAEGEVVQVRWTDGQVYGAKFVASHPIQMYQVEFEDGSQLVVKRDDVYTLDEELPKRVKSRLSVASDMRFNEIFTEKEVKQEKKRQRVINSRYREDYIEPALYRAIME
BAZ2B inh – inhibitors of human BAZ2B bromodomain. Q9UIF8. AlphaScreen BAZ2B-H3K14Ac peptide displacement. Potency, µM (series often up to 114 µM), for inactives: top-dose activity change, negative = inhibition, hits mostly inhibitors. actives 4.4% (n = 360,000). AID 504333; also: potency is read from the fitted curve at half-maximal effect; % is scaled to controls: 0 for no effect and ±100 for the full control effect; nearly all actives have a fitted effect of over 60% in size
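AlphaScreen luminescence quantifies BAZ2B engagement of H3K14Ac peptide; the protein and biotinylated peptide are both at 50 nM final, buffer PBS pH 7.4 with 0.01% Tween-20, all steps at room temperature.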
HP1b binding inh – HP1-beta chromodomain-methylated histone interaction inhibition; AID 540317; AlphaScreen HP1-beta / biotin-H3K9me3 peptide binding; P83916; actives 0.56% (n = 390,000); Potency, µM (doses to about 114 µM), for the others: at the highest dose activity change, negative = inhibition, most hits filed as inhibitors; also: potency is read from the fitted curve at half-maximal effect; nearly all actives have a fitted effect of over 70% in size
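Compound inhibition of the preformed complex between 50 nM HP1-beta and 50 nM biotinylated H3K9me3 peptide was read by AlphaScreen. Buffer was PBS pH 7.4 with 0.01% Tween-20. Incubations ran 30 min at room temperature, with 10 ug/mL donor/acceptor beads.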
L3MBTL1 inh – L3MBTL1 (human) inhibition. AlphaScreen L3MBTL1–H3K9me1 peptide binding. Potency, µM (series often up to 57.1 µM), inactives show top-dose activity, negative = inhibition, hits mostly inhibitors. actives 0.66% (n = 230,000); also: potency is read from the fitted curve at half-maximal effect; % is scaled to controls: 0 for no effect and ±100 for the full control effect; nearly all actives have a fitted effect of over 60% in size
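L3MBTL1 50 nM + b-AHA-H3(1-15)K9me1 75 nM, 30 min RT; compound added, 30 min RT; streptavidin donor/Ni-chelate acceptor beads 10 ug/mL each final, 30 min RT dark; AlphaScreen read.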
* hit, by the source's call; ? = inconclusive; nt = not tested or not shown; [ ] = remark or other dose. Unless noted, calls follow the shape of the dose curve; as a rule, active = well fitted inhibition curve with a large enough effect; inconclusive = small, poorly fitted or top-dose-only effect; inactive = no such curve, though single readings can be large or run the other way.

SMILES | G9a block | PI5P4Ka inh | JMJD2A Tudor | BAZ2B inh | HP1b binding inh | L3MBTL1 inh
CCCCN(CCCC)C(=O)c1sc2nc(N3CCOCC3)c3c(c2c1N)CCCC3 | 44.7µM* | -11.8 | -25.8% | 6.7% | 20.9% | 2.7%
Cn1c(SCC(=O)c2ccccc2)nnc1C1CC1 | 39.8µM* | -6.9 | 9.2%[11.4 µM] | -2.8% | -11.8% | -3.1%
S=C(NCc1ccco1)Nc1cccc(Cl)c1 | -44.0%[59 µM] | nt | -17.9% | ? | 20.1% | -8.5%
Cc1cc(C)c2oc(-c3cccc(NC(=O)COc4ccc([N+](=O)[O-])cc4)c3)nc2c1 | 24.9%[59 µM] | nt | -19.8% | -15.0% | 41.2% | nt
CC(=O)NC(c1ccc(C(C)C)cc1)c1ccc2cccnc2c1O (stereo unspecified) | 20.0% | -5.4 | 56.2µM* | ? | 35.1% | -10.8%
CCc1ccc(-n2nc(CO)c(C(=O)NCCCc3ccccc3)n2)cc1 | -7.8%[59 µM] | nt | -6.9% | 1.3% | 25.2% | nt
O=S(=O)(c1ccccc1)N1CCN(Cc2cccc(Br)c2)CC1 | nt | -2.7 | 28.2µM* | nt | ? | nt
NC(=O)c1ccc(N=Cc2ccc([N+](=O)[O-])s2)cc1 | ? | -28.0 | -24.0% | -5.7% | -24.3% | 12.6µM*
O=C(NCc1ccc(F)cc1)C(c1ccccc1)c1ccccc1 | 10.1%[59 µM] | 1.5 | 3.6% | -4.6% | 58.0% | 2.1%
CC(C)C[C@@H](CN)NC(=O)c1nc[nH]c1C(=O)N[C@@H](CC(C)C)C(=O)CNC[C@H](C)NC(=O)c1nc[nH]c1C(=O)N[C@@H](CC(=O)O)C(=O)O | nt | -9.3 | 79.4µM* | nt | 54.4% | nt
O=C(Nc1ccccc1Sc1ccccc1)c1cnn2c1NC(=C1CC1)C=C2C(F)F | nt | nt | nt | nt | 32.9% | nt
CC(C)Cn1cc(NC(=O)N2CCN(c3ccccc3F)CC2)c2ccccc2c1=O | -8.5%[59 µM] | nt | -8.1% | 3.8%[57.1 µM] | 14.6% | nt
O=C(O/N=C(\c1ccccc1)c1ccccn1)c1ccc(Cl)c(Cl)c1 | 3.55µM* | 11.3 | -17.1% | 0.0% | 45.8% | -2.6%
CCSc1nc2sc3c(c2c2[n+]1CC(CBr)O2)CCCC3 (stereo unspecified) | 25.1µM* | -15.2 | 56.2µM* | 56.2µM* | -24.2% | -12.9%
Nc1nc(NCc2ccc(Cl)cc2Cl)c2[nH]cnc2n1 | nt | nt | -21.3% | nt | 17.6% | nt
O=C(c1ccncc1)N1CCC2(CCN(Cc3nccs3)CC2)CC1 | 38.7%[12.7 µM] | nt | nt | nt | nt | nt
COc1ccc2c(c1)CCc1cn[nH]c1-2 | -7.5% | 0.7 | ? | -18.3% | 7.5% | nt
COc1cc(/C=N/NS(=O)(=O)c2ccc(C)c([N+](=O)[O-])c2)ccc1O | ? | -1.7 | -8.7% | nt | 14.6% | -5.7%
Cn1c(CCc2nc3ccccc3[nH]2)n[nH]c1=S | ? | -10.4 | 7.94µM* | 0.3% | 16.7% | nt
c1ccc(C[C@H]2CN=C(Nc3ccccc3)N2CCCC2CCCC2)cc1 | 44.7µM* | -12.6 | -29.6% | ? | 25.7% | -0.2%
Cc1ccccc1Nc1nnc(SCC(=O)Nc2ccccc2[N+](=O)[O-])s1 | 44.7µM* | ? | ? | ? | ? | -21.4%
CC(C)(C)c1ccc(S(=O)(=O)N(CCCN2CCOCC2)Cc2cccs2)cc1 | 14.1µM* | 4.4 | 22.4µM* | 25.1µM* | 15.8µM* | -16.3%
O=C(NCCCN1CCOCC1)c1ccc2c(c1)N(Cc1ccccc1)CCS2 | 0.4%[12.7 µM] | -8.2 | ? | ? | -4.1% | -22.4%
COc1cc(NCCCC(C)N)c2ncccc2c1 (stereo unspecified) | ? | -3.2 | 22.4µM* | 31.6µM* | -9.7% | -17.1%
C#CCOCCOCCOCCNc1nc(N2CCN(C(=O)[C@H](CCC(=O)O)n3cc(C(N)CC(C)C)nn3)CC2)nc(N2CCN(C(=O)[C@H](CCC(=O)O)n3cc(C(N)CC(C)C)nn3)CC2)n1 (stereo partly specified) | 10.0%[12.7 µM] | 0.7 | 79.4µM* | 79.4µM* | 22.9% | -10.4%
SMILES | G9a block | PI5P4Ka inh | JMJD2A Tudor | BAZ2B inh | HP1b binding inh | L3MBTL1 inh
CCOc1cccc(C(=O)Nc2cc(C)c(O)c(-c3nc4ncccc4o3)c2)c1 | 2.4%[59 µM] | nt | 4.1% | -5.3% | 28.0% | nt
CCc1ccccc1Nc1nn2c(=O)c3ccc(C(=O)NCCC4=CCCCC4)cc3nc2s1 | 5.9%[59 µM] | nt | 0.0% | -25.3% | 50.3% | nt
O=C(OCC#CCSc1nnc(-c2cccc3ccccc23)o1)c1ccccc1F | nt | nt | 38.8% | nt | nt | nt
COCCNC(=O)c1ccc2nc(CCc3ccccc3)oc2c1 | 6.6%[59 µM] | nt | -3.2% | -7.5% | 49.5%[57 µM] | nt
COc1cccc(NC(=O)c2sc3nc(C)c(C(=O)Nc4ccc(Cl)cc4)c(-c4ccc(Br)cc4)c3c2N)c1 | -2.4%[59 µM] | nt | 8.2% | -2.6% | 54.5% | nt
CCC1CCCCN1c1nc(-c2cccc(OC)c2O)nc2ccccc12 (stereo unspecified) | 39.8µM* | nt | ? | ? | -24.9% | ?
O=C(Nc1ccc(N2CCCCCC2)cc1)c1ccc[nH]1 | -25.7%[2.33 µM] | 5.7 | 50.1µM* | 44.7µM* | ? | -52.5%
CC(NCC(=O)NCCc1ccc(S(N)(=O)=O)cc1)c1ccc(F)cc1 (stereo unspecified) | nt | 3.1 | 1.4% | -24.4% | 15.0% | nt
O=C(NCCCN1CCCC1=O)c1ccc2c(=O)n(Cc3ccco3)c(=S)[nH]c2c1 | 10µM* | ? | ? | 5.2% | -18.9% | -15.3%
Oc1ccc2ccccc2c1CNc1ccccn1 | 8.91µM* | 3.6 | -18.1% | -13.4% | 28.0% | nt
FC(F)(F)c1cccc(N2CCN(CC3CC4C=CC3C4)CC2)c1 (stereo unspecified) | ? | nt | -28.5% | ? | 24.9% | -6.3%
COc1ccc(-n2c(CCC(=O)O)ccc2-c2ccccc2)c(OC)c1 | 8.91µM* | nt | ? | ? | 26.9% | nt
O=C(/C=C/c1ccccc1[N+](=O)[O-])N1CCOCC1 | nt | -4.7 | -9.1% | 15.6% | 10.0% | 12.9%
CCCOc1ccc(Cl)cc1CN1CCOCC1 | -17.2%[59 µM] | -6.6 | ? | 1.5% | 32.8% | nt
O=C(c1cccc([N+](=O)[O-])c1)N1CCN(c2ccc(Cl)cc2)CC1 | ? | -4.8 | -28.2% | ? | 4.8% | 1.1%
